# Measured values taken from PubChem BioAssay (EPA / NIEHS).
# Results filed as inconclusive are left out. Calls of active or inactive are those of the source. The calls were made as follows: active = hit-call score of the fitted dose curve at least 0.9, where 1 is the maximum; inconclusive = response in the unintended direction; inactive = score below 0.9.
# Tests used:
# [1] = TOX21_p53_BLA_p4_viability: Viability Assessment in the Tox21 HCT-116 p53 Agonism Beta-lactamase Assay, Phase 4 (AID 2283597);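 also: hits lower the luminescence signal meaning cytotoxicity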
# In short: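 Luminescent ATP readout (CellTiter-Glo, 30 min, room temperature) in the same wells as the p53 bla ratio. HCT116 cells were treated for 16 h at 37C with DMSO-dissolved compounds.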
# [2] = biological target: Cellular tumor antigen p53 (Homo sapiens) (UniProt P04637); experiment: TOX21_p53_BLA_p3_ratio: Tox21 HCT-116 p53 Agonism Beta-lactamase Assay, Ratio, Phase 3 (AID 2283596)
# Chain of Cellular tumor antigen p53 (Homo sapiens) (P04637 whole entry, looked up): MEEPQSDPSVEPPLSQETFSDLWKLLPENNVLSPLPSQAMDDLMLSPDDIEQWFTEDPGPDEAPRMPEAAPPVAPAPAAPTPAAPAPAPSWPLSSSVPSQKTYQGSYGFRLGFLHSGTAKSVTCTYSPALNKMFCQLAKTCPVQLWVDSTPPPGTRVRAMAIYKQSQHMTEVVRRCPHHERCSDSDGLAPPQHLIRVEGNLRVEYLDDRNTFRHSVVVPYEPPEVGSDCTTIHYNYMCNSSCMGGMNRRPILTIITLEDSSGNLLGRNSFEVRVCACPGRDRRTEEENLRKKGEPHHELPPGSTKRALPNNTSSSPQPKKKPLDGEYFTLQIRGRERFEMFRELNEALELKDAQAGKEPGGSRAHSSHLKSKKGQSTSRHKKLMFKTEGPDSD
# In short: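 HCT116 p53-bla cells (4000/well) given compound in DMSO (217-fold dilution) after 5 h, incubated 16 h at 37C. CCF4-AM substrate 2 h at room temperature; 460/530 nm emission ratio, gain fitted against DMSO.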
# [3] = TOX21_p53_BLA_p5_viability: Viability Assessment in the Tox21 HCT-116 p53 Agonism Beta-lactamase Assay, Phase 5 (AID 2283600)
# In short: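 Seeded cells (4000/well) settle 5 h before compound addition. Plates then incubate 16 h at 37C, receive FRET substrate for 2 h, and finally CellTiter-Glo, with luminescence measured after a 30 min room-temperature incubation.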
# [4] = biological target: Cellular tumor antigen p53 (Homo sapiens) (UniProt P04637); experiment: TOX21_p53_BLA_p4_ratio: Tox21 HCT-116 p53 Agonism Beta-lactamase Assay, Ratio, Phase 4 (AID 2283601)
# In short: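 HCT-116 p53 beta-lactamase reporter cells (4000/well) preincubated 5 h, then compound (217-fold dilution of DMSO stock) for 16 h at 37C. CCF4-AM substrate added 2 h at room temperature; 460/530 nm emission ratio fitted upward versus DMSO.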
# [5] = biological target: Cellular tumor antigen p53 (Homo sapiens) (UniProt P04637); experiment: TOX21_p53_BLA_p5_ratio: Tox21 HCT-116 p53 Agonism Beta-lactamase Assay, Ratio, Phase 5 (AID 2283599)
# In short: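 HCT-116 p53-bla cells (4000/well) plated 5 h, dosed with compound (217-fold DMSO dilution) for 16 h at 37 C; CCF4-AM substrate 2 h at room temperature. Activity is the 460/530 nm emission ratio (405 nm excitation), fitted in gain-of-signal direction versus DMSO.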
# [6] = Tanguay_ZF_120hpf_MORT_legacy: (Legacy) Oregon State University Tanguay Lab 120 Hour Post-fertilization zebrafish Assay for Mortality (AID 2283633)
# In short: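 Single dechorionated Tropical 5D embryos were held with test chemical (0.64% DMSO final) from 6 to 120 hpf at 28C under foil. Deaths at 24 or 120 hpf were recorded as binary calls, analysed for increase over DMSO controls.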
# [7] = Tanguay_ZF_120hpf_YSE_legacy: (Legacy) Oregon State University Tanguay Lab 120 Hour Post-fertilization zebrafish Assay for Yolk Sac Edema (AID 2283634)
# In short: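 Single dechorionated embryos were held in sealed plates at 28C with test chemical (0.64% DMSO final) from 6 hpf until 120 hpf. Edema of the yolk sac was then recorded as a binary endpoint; non-mortality endpoints were skipped for dead embryos.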
# [8] = Tanguay_ZF_120hpf_AXIS_legacy: (Legacy) Oregon State University Tanguay Lab 120 Hour Post-fertilization zebrafish Assay for Body Axis Malformation (AID 2283635)
# In short: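 Each dechorionated embryo was exposed alone from 6 hpf, with DMSO at 0.64% (vol/vol) and trimethyltin chloride 5 uM as positive control. Axis malformation was recorded at 120 hpf unless the embryo had died.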
# [9] = Tanguay_ZF_120hpf_EYE_legacy: (Legacy) Oregon State University Tanguay Lab 120 Hour Post-fertilization zebrafish Assay for Eye Malformation (AID 2283636);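 also: binary presence or absence of eye malformation scored by brightfield in 120 hpf larvae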
# In short: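 Dechorionated Tropical 5D zebrafish embryos, one per well from 6 hpf, static exposure to 120 hpf at 28C, 0.64% DMSO. Eye malformation scored present/absent by brightfield; dead embryos not scored.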
# [10] = Tanguay_ZF_120hpf_SNOU_legacy: (Legacy) Oregon State University Tanguay Lab 120 Hour Post-fertilization zebrafish Assay for Snout Malformation (AID 2283637)
# In short: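 Dechorionated tropical 5D wild-type zebrafish embryos exposed statically from 6 to 120 hpf at 28C, one per well, in 0.64% DMSO. Snout malformation scored as present/absent by brightfield at 120 hpf; dead embryos not scored.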
# [11] = Tanguay_ZF_120hpf_JAW_legacy: (Legacy) Oregon State University Tanguay Lab 120 Hour Post-fertilization zebrafish Assay for Jaw Malformation (AID 2283638)
# In short: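 Wild-type 5D embryos, chorion removed at 4 hpf, dosed singly from 6 hpf; 28C static, sealed, foil-covered, to 120 hpf. Endpoint: jaw defect yes/no (brightfield); mortality excludes scoring.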
# [12] = Tanguay_ZF_120hpf_OTIC_legacy: (Legacy) Oregon State University Tanguay Lab 120 Hour Post-fertilization zebrafish Assay for Otic Vesicle Malformation (AID 2283639)
# In short: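 Otic vesicle malformation is read as a yes/no morphology call at 120 hpf. Exposure is static at 28C with 0.64% (vol/vol) DMSO; embryos that die are excluded from non-mortality endpoints.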
# [13] = Tanguay_ZF_120hpf_PE_legacy: (Legacy) Oregon State University Tanguay Lab 120 Hour Post-fertilization zebrafish Assay for Pericardial Edema (AID 2283640)
# In short: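 Zebrafish larvae are exposed from early development to 120 hpf at 28C, with 0.64% DMSO final. Each surviving larva receives a yes/no pericardial edema call by brightfield imaging, analysed relative to the DMSO baseline.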
# [14] = Tanguay_ZF_120hpf_BRAI_legacy: (Legacy) Oregon State University Tanguay Lab 120 Hour Post-fertilization zebrafish Assay for Brain Malformation (AID 2283641)
# In short: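 Static exposure of staged wild-type embryos until 120 hpf, kept at 28C with light excluded and final DMSO of 0.64% (vol/vol). Presence or absence of brain malformation was noted under brightfield; mortality precluded scoring.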
# [15] = Tanguay_ZF_120hpf_SOMI_legacy: (Legacy) Oregon State University Tanguay Lab 120 Hour Post-fertilization zebrafish Assay for Somite Malformation (AID 2283647)
# In short: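 Somitogenesis defects are recorded as binary calls in whole larvae at 120 hpf after continuous static chemical exposure starting at 6 hpf in dechorionated 5D embryos. DMSO serves as negative control and baseline.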
# [16] = Tanguay_ZF_120hpf_PFIN_legacy: (Legacy) Oregon State University Tanguay Lab 120 Hour Post-fertilization zebrafish Assay for Pectoral Fin Malformation (AID 2283648);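 also: each larva judged yes or no for fin defect by brightfield with dead larvae skipped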
# In short: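 Dechorionated Tropical 5D wild-type zebrafish embryos, one per well, statically exposed from 6 to 120 hpf at 28C with 0.64% DMSO final. Pectoral fin malformation scored present/absent by brightfield at 120 hpf; not scored in dead embryos.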
# [17] = Tanguay_ZF_120hpf_CFIN_legacy: (Legacy) Oregon State University Tanguay Lab 120 Hour Post-fertilization zebrafish Assay for Caudal Fin Malformation (AID 2283649)
# In short: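 Single dechorionated 5D wild-type embryos are dosed at 6 hpf (final DMSO 0.64%) and held statically at 28C. Caudal fin malformation is recorded as present or absent at 120 hpf under brightfield, excluding dead embryos.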
# [18] = Tanguay_ZF_120hpf_PIG_legacy: (Legacy) Oregon State University Tanguay Lab 120 Hour Post-fertilization zebrafish Assay for Pigmentation Malformation (AID 2283650)
# In short: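 Dechorionated Tropical 5D wild-type embryos, one per well from 6 hpf, statically exposed at 28C in the dark until 120 hpf, 0.64% DMSO final. Pigmentation scored present/absent by brightfield microscopy; dead embryos not scored; fitted versus DMSO.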
# [19] = Tanguay_ZF_120hpf_CIRC_legacy: (Legacy) Oregon State University Tanguay Lab 120 Hour Post-fertilization zebrafish Assay for Circulatory Malformation (AID 2283651)
# In short: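 Using wild-type Tropical 5D zebrafish, we exposed dechorionated embryos from 6 to 120 hpf in embryo medium with 0.64% DMSO. Circulatory defects were scored as present or absent; 5uM trimethyltin chloride served as positive control.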
# [20] = Tanguay_ZF_120hpf_SWIM_legacy: (Legacy) Oregon State University Tanguay Lab 120 Hour Post-fertilization zebrafish Assay for Swim Bladder Malformation (AID 2283654);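 also: swim bladder malformation in each larva scored yes or no under brightfield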
# In short: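 Dechorionated wild-type Tropical 5D zebrafish embryos, one per well from 6 hpf, were statically exposed at 28C until 120 hpf in 0.64% DMSO. Swim bladder malformation scored as present/absent by brightfield microscopy; not scored in dead larvae.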
structure (smiles),measurement,setting,value
CCCCCCOC(=O)CCCCC(=O)OCCCCCC,outcome,[1],inactive
CC(C)(C)N,outcome,[1],inactive
COC(=O)c1ccccc1C,outcome,[2],inactive
same,outcome,[3],inactive
same,outcome,[4],inactive
CC1CCC(C(C)(C)S)C(=O)C1 (stereo not drawn),outcome,[1],inactive
same,outcome,[5],inactive
same,outcome,[4],inactive
CCOC(=O)c1ccc(C)cc1,outcome,[2],inactive
same,outcome,[4],inactive
CC(C)(CO)COC(=O)C(C)(C)CO,outcome,[1],inactive
same,outcome,[5],inactive
same,outcome,[3],inactive
same,outcome,[4],inactive
O=C(Nc1ccccc1)c1cc(Cl)ccc1O,AC50,[1],12.6 µM (active)
same,AC50,[5],13.7 µM (active)
same,outcome,[3],inactive
same,outcome,[4],inactive
CC(Cl)COP(=O)(OCC(C)Cl)OCC(C)Cl (stereo not drawn),outcome,[1],inactive
same,outcome,[5],inactive
CCCCC(=O)O,outcome,[1],inactive
same,outcome,[5],inactive
same,outcome,[3],inactive
same,outcome,[4],inactive
CC(C)CCCCCOC(=O)CS,outcome,[1],inactive
same,outcome,[5],inactive
same,outcome,[3],inactive
C=CCCCCCCCCC=O,outcome,[1],inactive
same,outcome,[5],inactive
same,outcome,[3],inactive
CC(C)(c1ccccc1)c1ccc(Nc2ccc(C(C)(C)c3ccccc3)cc2)cc1,outcome,[1],inactive
same,outcome,[5],inactive
same,outcome,[3],inactive
same,outcome,[4],inactive
C1CNCCN1,outcome,[1],inactive
same,outcome,[5],inactive
same,outcome,[3],inactive
same,outcome,[4],inactive
same,outcome,[6],inactive
same,outcome,[7],inactive
same,outcome,[8],inactive
same,outcome,[9],inactive
same,outcome,[10],inactive
same,outcome,[11],inactive
same,outcome,[12],inactive
same,outcome,[13],inactive
same,outcome,[14],inactive
same,outcome,[15],inactive
same,outcome,[16],inactive
same,outcome,[17],inactive
same,outcome,[18],inactive
same,outcome,[19],inactive
same,outcome,[20],inactive
CCCCC(CC)COC(=O)/C=C/c1ccc(OC)cc1 (stereo not drawn),outcome,[1],inactive
Oc1ccc(/C=C/c2cc(O)cc(O)c2)cc1,outcome,[1],inactive
same,outcome,[5],inactive
same,outcome,[3],inactive
same,outcome,[4],inactive
C=C(C)C(=O)OCCCCCCCCCCCC,outcome,[1],inactive
same,outcome,[5],inactive
same,outcome,[3],inactive
same,outcome,[4],inactive
CCN1CN(CC)CN(CC)C1,outcome,[1],inactive
